Source: PubChem BioAssay

Experiments:
[1] = tested on: Botulinum neurotoxin type F light chain protease (Clostridium botulinum); test: Clostridium botulinum type F light chain protease inhibitors, microsphere substrate cleavage, validation (AID 588459); details: multiplex microsphere protease substrate cleavage assay, flow cytometry; at 10 µM; active compounds read high
[2] = biological target: Botulinum neurotoxin type A (Clostridium botulinum) (UniProt P0DPI0); test: BoNT/A light chain protease inhibitors, biochemical, multiplex microsphere flow cytometry, validation set (AID 588460); details: at 10 µM, active compounds read high
[3] = biological target: Lethal factor (Bacillus anthracis) (UniProt P15917); test: Bacillus anthracis lethal factor inhibition, microsphere flow cytometry protease assay, validation at 10 µM (AID 588461); details: multiplex microsphere protease cleavage assay, active compounds read high

Measured: inhibition

Lethal factor (Bacillus anthracis), sequence (P15917 whole entry, looked up): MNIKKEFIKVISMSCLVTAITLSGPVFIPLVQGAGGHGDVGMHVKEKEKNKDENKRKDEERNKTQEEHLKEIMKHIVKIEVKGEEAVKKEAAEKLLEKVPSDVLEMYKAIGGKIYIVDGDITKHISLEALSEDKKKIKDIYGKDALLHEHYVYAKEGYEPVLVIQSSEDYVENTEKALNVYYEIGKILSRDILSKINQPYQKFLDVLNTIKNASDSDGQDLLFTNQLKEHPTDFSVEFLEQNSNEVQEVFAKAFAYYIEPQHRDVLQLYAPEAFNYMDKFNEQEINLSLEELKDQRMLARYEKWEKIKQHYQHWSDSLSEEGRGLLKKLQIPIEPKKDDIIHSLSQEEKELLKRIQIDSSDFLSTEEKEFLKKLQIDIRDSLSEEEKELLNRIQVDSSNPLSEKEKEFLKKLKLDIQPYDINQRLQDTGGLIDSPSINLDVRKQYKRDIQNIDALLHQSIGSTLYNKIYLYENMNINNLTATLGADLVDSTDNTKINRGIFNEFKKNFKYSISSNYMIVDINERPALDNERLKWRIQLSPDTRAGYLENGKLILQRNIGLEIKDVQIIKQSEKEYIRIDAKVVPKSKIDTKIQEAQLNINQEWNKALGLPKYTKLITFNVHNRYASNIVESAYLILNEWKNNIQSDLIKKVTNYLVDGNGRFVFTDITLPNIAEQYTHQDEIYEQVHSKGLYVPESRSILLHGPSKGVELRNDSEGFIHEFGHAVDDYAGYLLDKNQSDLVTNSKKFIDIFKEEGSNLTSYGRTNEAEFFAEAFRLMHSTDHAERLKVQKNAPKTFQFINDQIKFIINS
Botulinum neurotoxin type A (Clostridium botulinum), sequence (P0DPI0 whole entry, looked up): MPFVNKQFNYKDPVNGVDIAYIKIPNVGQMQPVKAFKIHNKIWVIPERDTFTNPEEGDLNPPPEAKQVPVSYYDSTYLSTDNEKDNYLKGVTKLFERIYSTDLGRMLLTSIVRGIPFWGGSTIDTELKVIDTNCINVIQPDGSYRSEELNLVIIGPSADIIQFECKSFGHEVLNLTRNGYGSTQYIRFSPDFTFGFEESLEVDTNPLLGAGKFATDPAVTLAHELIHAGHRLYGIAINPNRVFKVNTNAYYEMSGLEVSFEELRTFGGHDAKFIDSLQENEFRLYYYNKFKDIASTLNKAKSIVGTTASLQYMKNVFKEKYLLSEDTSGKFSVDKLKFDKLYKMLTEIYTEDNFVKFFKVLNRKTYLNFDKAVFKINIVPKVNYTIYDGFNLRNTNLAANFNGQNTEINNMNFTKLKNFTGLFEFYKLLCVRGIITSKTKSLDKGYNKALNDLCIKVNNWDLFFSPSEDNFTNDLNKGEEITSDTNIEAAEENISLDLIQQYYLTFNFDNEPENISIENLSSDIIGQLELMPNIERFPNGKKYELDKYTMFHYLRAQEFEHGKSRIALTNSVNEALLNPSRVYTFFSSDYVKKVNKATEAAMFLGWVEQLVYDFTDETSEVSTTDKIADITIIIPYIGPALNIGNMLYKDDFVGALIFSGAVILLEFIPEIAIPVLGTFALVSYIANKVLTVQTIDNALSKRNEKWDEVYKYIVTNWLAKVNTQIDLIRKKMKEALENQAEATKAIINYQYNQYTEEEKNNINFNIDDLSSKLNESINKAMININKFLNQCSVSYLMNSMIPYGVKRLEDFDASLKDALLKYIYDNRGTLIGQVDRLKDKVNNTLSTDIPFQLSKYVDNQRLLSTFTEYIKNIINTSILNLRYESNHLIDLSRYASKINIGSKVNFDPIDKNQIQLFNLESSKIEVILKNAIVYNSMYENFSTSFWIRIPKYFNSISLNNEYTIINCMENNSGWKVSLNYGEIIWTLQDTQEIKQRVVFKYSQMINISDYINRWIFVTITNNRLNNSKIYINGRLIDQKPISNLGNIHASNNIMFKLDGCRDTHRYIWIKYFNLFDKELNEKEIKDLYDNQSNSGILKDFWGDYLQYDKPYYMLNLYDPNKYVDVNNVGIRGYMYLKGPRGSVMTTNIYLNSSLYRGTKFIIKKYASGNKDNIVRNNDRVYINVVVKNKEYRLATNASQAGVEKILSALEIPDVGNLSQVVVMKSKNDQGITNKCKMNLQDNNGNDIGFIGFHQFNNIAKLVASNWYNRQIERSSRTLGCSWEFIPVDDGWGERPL

CCc1cc(/C(Cc2ccccn2)=N\O)c(O)cc1O
inactive: [1] -2.8% | [2] -2.8% | [3] -5.1%

COc1ccc(C2CC(c3ccc([N+](=O)[O-])cc3)=NN2C(=O)c2ccccc2)cc1OC (configuration not stated)
inactive: [1] 10.2% | [2] 7.9% | [3] 2.3%

CCC(=O)c1ccc(OCc2ccc(C(=O)OC)cc2)cc1
inactive: [1] -1.6% | [2] 0.7% | [3] -3.4%

COC1CCN(Cc2cn(Cc3ccccc3)nc2-c2cc3ccccc3o2)CC1
inactive: [1] 2% | [2] -0.8% | [3] -3.3%

COc1cccc(N2CC(O)=C(c3nc4ccccc4c(=O)[nH]3)C2=N)c1
inactive: [1] -2.2% | [2] -1.1% | [3] -6.2%

COc1cc2c(cc1OC)C(c1cc3ccccc3oc1=O)=NC(C)(C)C2
inactive: [1] 0.9% | [2] 0% | [3] 0%

COc1cc(C(=O)OCCn2c(=O)c3c(ncn3CCN(C)C)n(C)c2=O)cc(OC)c1OC
inactive: [1] 5.1% | [2] 2.5% | [3] -3.1%

Cc1ccc(P(=O)(CSC(=N)N)c2ccc(C)cc2)cc1
inactive: [1] -1.3% | [2] -0.5% | [3] -7.5%

COc1ccc(C(=O)/C=C/c2ccc(OC(=O)c3cc(OC)c(OC)c(OC)c3)cc2)cc1
inactive: [1] 2.9% | [2] 0.3% | [3] -5%

CC(C)CN(C)Cc1c(C(=O)N2CCc3ccccc3C2)nc2ccc(Cl)cn12
inactive: [1] 2.4% | [2] 0.6% | [3] 1%

CC(C)C1CC(CCNCc2ccc(N(C)C)cc2)(c2ccccc2)CCO1 (configuration not stated)
inactive: [1] -3.7% | [2] -1.8% | [3] -9.1%

O=C(N/N=C/c1ccc([N+](=O)[O-])o1)c1ccc(O)cc1
inactive: [1] 0.2% | [2] -3.9% | [3] -11.9%

c1ccc2[nH]c(-c3cscn3)nc2c1
inactive: [1] 1.2% | [2] 0.1% | [3] -4%

CC(OC(=O)c1cc(=O)[nH]c2ccccc12)C(=O)c1ccccc1 (configuration not stated)
inactive: [1] 2.3% | [2] -2.4% | [3] -6.9%

C[C@]12CC[C@@H]3c4ccc(O)cc4C(=O)C[C@H]3[C@@H]1CC[C@@H]2O
inactive: [1] 1.2% | [2] -1.3% | [3] -6.8%

COc1c(C)cc(C(=O)C2CCCN(Cc3ccc(Oc4ncccn4)cc3)C2)cc1C (configuration not stated)
inactive: [1] -2.8% | [2] -1.2% | [3] -4.4%

CC(NC(=O)c1ccc(N2CCNCC2)c([N+](=O)[O-])c1)C12CC3CC(CC(C3)C1)C2 (configuration not stated)
inactive: [1] 0.1% | [2] -0.6% | [3] -5.2%

C[C@]12CC[C@H]3C(=CCc4cc(O)ccc43)[C@@H]1CCC2=O
inactive: [1] 0.5% | [2] -0.6% | [3] 2.9%

CCn1cc(C(=O)O)c(=O)c2ccc(C)nc21
inactive: [1] 1.3% | [2] -1.5% | [3] -3.9%

CC1Cc2ccccc2N1NC(=O)c1ccc(Cl)c(S(N)(=O)=O)c1 (configuration not stated)
inactive: [1] 1.4% | [2] 0.7% | [3] -0.2%

CN1CCN(C2=Nc3ccccc3Oc3ccc(Cl)cc32)CC1
inactive: [1] -0.8% | [2] -1.8% | [3] -3.9%

CC(C)Oc1ccc(C(CC(=O)O)c2ccc(F)cc2)cc1 (configuration not stated)
inactive: [1] 5.2% | [2] 2% | [3] 0.9%

CCCCC(=O)O[C@H]1CC[C@H]2[C@@H]3CCc4cc(O)ccc4[C@H]3CC[C@]12C
inactive: [1] 0.5% | [2] 0.1% | [3] -1.7%

CC1(C)CC(c2csc(N)n2)CCO1 (configuration not stated)
inactive: [1] -0.4% | [2] -1% | [3] -8.4%

CN(C)CCN(Cc1ccc(Cl)cc1)c1ccccn1
inactive: [1] -0.9% | [2] 0.1% | [3] -1.2%

CCCC(=O)Nc1ccccc1NC(C)=O
inactive: [1] 1.4% | [2] 0.3% | [3] -2.9%

CCC(NC(C)C)C(O)c1ccc(O)c(O)c1 (configuration not stated)
inactive: [1] -5.4% | [2] -0.9% | [3] -4%

CC(=O)N(CCC1(C(C)C)CCOC(C)(C)C1)Cc1ccco1 (configuration not stated)
inactive: [1] -2% | [2] -1.4% | [3] 0.2%

Cc1ccc(Cl)c(OCCCN(C)Cc2ccccc2)c1
inactive: [1] 2.8% | [2] 0.1% | [3] -7.8%

O=C(O)c1ccc(C(=O)C(=O)c2ccccc2)cc1
inactive: [1] 1.6% | [2] 1.8% | [3] -6.8%

CN1CCC(OC(c2ccccc2)c2ccccc2)CC1
inactive: [1] -0.8% | [2] -0.5% | [3] -5.1%

COc1cc(C(=O)N/C(=C\c2cn(C)c3ccccc23)C(=O)NCCCO)cc(OC)c1OC
inactive: [1] 2% | [2] -1.2% | [3] -2.5%

Cc1cc(OCC(=O)C(C)(C)C)c2c(C)c(C)c(=O)oc2c1
inactive: [1] -1.4% | [2] 0.5% | [3] 0.7%

CCOC(=O)C(=O)Nc1ccc(Oc2ccccc2)cc1
inactive: [1] 1.4% | [2] 0% | [3] 1.3%

Cc1ncoc1C(=O)N1CCCC(C(=O)c2ccc(-c3ccccc3)c(F)c2)C1 (configuration not stated)
inactive: [1] -2.3% | [2] -0.1% | [3] -5.3%

Cc1onc(-c2c(Cl)cccc2Cl)c1C(=O)NC1C(=O)N2C1SC(C)(C)C2C(=O)O (configuration not stated)
inactive: [1] 1.2% | [2] 0.2% | [3] 2.3%

Cc1cc(C)c(NC(=O)NC(=O)C(Cl)(Cl)Cl)c(C)c1
inactive: [1] 2.9% | [2] 0.1% | [3] -3.8%

COc1cc(/C=C/C(=O)O)cc(S(=O)(=O)NCCCO)c1OC
inactive: [1] 1.9% | [2] 0.7% | [3] 2.3%

Cc1ccc(S(=O)(=O)n2ccnc2)cc1C
inactive: [1] 1.4% | [2] -0.3% | [3] -1.7%

C[N+]12CCC(CC1)C(OC(=O)C(O)(c1ccccc1)c1ccccc1)C2 (configuration not stated)
inactive: [1] 1% | [2] 0.1% | [3] -0.4%

O=C(COc1ccc(F)cc1)OCCN1CCOCC1
inactive: [1] 1.8% | [2] -1% | [3] -5.2%

CCN1C(=O)C(CC(=O)Nc2ccc(F)cc2)N(Cc2ccc3c(c2)OCO3)C1=S (configuration not stated)
inactive: [1] -1.3% | [2] -0.3% | [3] -6.1%

CCOc1cc2oc(=O)c3c(c2cc1Cl)CCC3
inactive: [1] 3% | [2] -0.7% | [3] -2.7%

NC(=O)c1cccnc1
inactive: [1] 1.8% | [2] -0.2% | [3] 3%

COc1ccc(NC(=O)N2CCCCC2c2cccnc2)cc1 (configuration not stated)
inactive: [1] 2.7% | [2] 0.7% | [3] -0.9%

COc1cc(CNCc2ccc(OC)c(OC)c2OC)cc(OC)c1
inactive: [1] 0.5% | [2] -0.7% | [3] 5.3%

O=C(/C=C/c1ccc(Cl)cc1)NCCc1ccccc1
inactive: [1] -4% | [2] 0.4% | [3] 2.3%

COc1ccc([C@H]2[C@H](C(=O)OC(C)(C)C)N3N=Cc4ccccc4C3C23C(=O)c2ccccc2C3=O)cc1OC (some centres not stated)
inactive: [1] -0.2% | [2] 0.5% | [3] -5.5%

COc1ccccc1/C=C/CN1CCN(Cc2ccc(F)cc2)C(CCO)C1 (configuration not stated)
inactive: [1] 5.5% | [2] -0.2% | [3] -1.4%

CC(C)[N+](C)(CCOC(=O)C1c2ccccc2Oc2ccccc21)C(C)C
inactive: [1] -0.1% | [2] 0.5% | [3] 4%

CC1CC(OC(=O)C(O)c2ccccc2)CC(C)(C)N1C (configuration not stated)
inactive: [1] -2.4% | [2] -1.7% | [3] -6.1%

NC(=O)N1c2ccccc2CC(=O)c2ccccc21
inactive: [1] -1.1% | [2] 0.3% | [3] 0.4%

CCc1nc2ccccc2c(NC(=O)CN2CC(C)CC(C)C2)c1C (configuration not stated)
inactive: [1] -2% | [2] 0.8% | [3] 0.9%

COCCCN1C(=O)/C(=C\c2cccs2)C(C(=O)OC)=C1C
inactive: [1] -1.3% | [2] -0.8% | [3] 3.3%

COc1cc2ccc(=O)oc2c(O)c1OCC=C(C)C
inactive: [1] -4.9% | [2] 1.4% | [3] 1.2%

O=C(CCC(=O)NCCO)NCCO
inactive: [1] 1.2% | [2] 0.4% | [3] 6.9%

Cc1ccc2ncnc(NCCCCCC(=O)O)c2c1
inactive: [1] 1.7% | [2] -1.1% | [3] -4.7%

COCCOC(=O)c1c(C)oc2ccc(OCc3cc(C(=O)OC)oc3C)cc12
inactive: [1] -0.6% | [2] -0.8% | [3] 1.6%

Nc1ccc2nc(Cc3ccccc3)[nH]c2c1
inactive: [1] -12.8% | [2] -5.2% | [3] -74.5%

O=C(O)C[C@@H](O)C(=O)O
inactive: [1] 0.4% | [2] -0.4% | [3] -1.2%

NS(=O)(=O)c1ccc(CNC(=O)c2cc(-c3ccccc3)nc3ccccc23)cc1
inactive: [1] 0.5% | [2] 0.4% | [3] -4.8%

CN(C)C(=O)CCCCCCCCC(=O)N(C)C
inactive: [1] -2.7% | [2] -0.9% | [3] -5.5%

O=C(NC1CC1)C1CCN(C2CCN(C(=O)Cc3ccc(F)cc3)CC2)CC1
inactive: [1] -2.4% | [2] -0.6% | [3] 4.9%

COc1cccc(=O)c2c(C)n(CC(=O)c3ccccc3)c(C)c12
inactive: [1] -4.4% | [2] 0.1% | [3] -9.8%
